The whole screen tested about 2,100 compounds, of which about 180 (8.6%) showed an effect of 50% or more. Many of the other results were omitted from the sample, so strong results are more common in it than they were.

These results are taken from the supplement of paper PMC11150407.

The subject of this test is MOLM1 and UCSD/AML1 (averaged). Briefly: cell viability relative to DMSO control (POC); higher = less growth inhibition. The note with it: 1 µM; 72 h. How it is done:
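Primary viability screen in the 3q26 EVI1-high AML cell lines MOLM1 and UCSD/AML1 (1.5e3 cells/well, 384-well), compounds at 1 uM for 72 h. ATP CellTiter-Glo read-out given as percent of viable cells over DMSO control (POC), averaged over duplicates. DMSO was the negative control and 5 uM etoposide the positive control. This mapping covers the MicroSource Spectrum and Selleck anticancer libraries (drug names).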
As usually defined, the cell viability is a read-out of living cells in per cent, often relative to untreated cells. As for `CC(=O)O[C@@H]1C[C@@]2(C)[C@H](c3ccoc3)C[C@H]3O[C@]32[C@]2(C)C(=O)C(O)=C3C(C)(C)C(=O)C=C[C@]3(C)[C@@H]12`, the cell viability was found to be 19.3%.

For `COc1cc2c(cc1O)CCN[C@@H]2C`, the cell viability was found to be 112%.

For the compound `O=P1(NCCCl)OCCCN1CCCl` (stereo not given) [Ifosfamide], the cell viability amounted to 105%.

As to `C=C(C)[C@H]1Cc2c(ccc3c2O[C@@H]2COc4cc(OC)c(OC)cc4[C@@H]2C3=O)O1`, the cell viability turned out to be 26.4%.

On to `COc1cc([C@@H]2c3cc4c(cc3[C@H](O)[C@H]3COC(=O)[C@@H]23)OCO4)cc(OC)c1OC`, for which the cell viability came to 12.3%.

Regarding `CC(O)(CS(=O)(=O)c1ccc(F)cc1)C(=O)Nc1ccc(C#N)c(C(F)(F)F)c1` (stereo not given) [Bicalutamide (Casodex)], the cell viability was found to be 101%.

Consider `CC1(C)C2CC(=O)[C@]3(C)C(CC[C@@]4(C)[C@H](c5ccoc5)OC(=O)[C@H]5O[C@]543)[C@@]2(C)C(=O)C[C@H]1O` (stereo not given in full), for which the cell viability was 87.6%.

Consider `O=C1C(Cl)=C(Cl)C(=O)C(Cl)=C1Cl`, for which the cell viability was 114%.

As to `COC(=O)[C@@H]1C[C@H](OC(C)=O)C(=O)[C@H]2[C@@]1(C)CC[C@H]1C(=O)O[C@H](c3ccoc3)C[C@]21C`, the cell viability stood at 104%.

On to `C=C[C@H]1CN2CC[C@H]1C[C@@H]2[C@@H](O)c1ccnc2ccccc12`, for which the cell viability was 113%.

On to `O=C(NC(=O)c1c(F)cccc1F)Nc1cc(Cl)c(OC(F)(F)C(F)C(F)(F)F)cc1Cl` (stereo not given), for which the cell viability stood at 93.9%.

For the compound `COc1cc2c(cc1OC)[C@H](C)NCC2`, the cell viability is 94.2%.

Turning to `C#CCOS(=O)OC1CCCCC1Oc1ccc(C(C)(C)C)cc1` (stereo not given), the cell viability was 89.9%.

For the compound `NC(=O)c1ccc(N)nc1`, the cell viability amounted to 88%.

As for `COc1cc([C@@H]2c3cc4c(cc3[C@H](OC(C)=O)[C@H]3COC(=O)[C@@H]23)OCO4)cc(OC)c1OC`, the cell viability turned out to be 34.9%.

As to `COP(N)(=O)SC` (stereo not given), the cell viability turned out to be 111%.

For `CC(=O)O[C@@H]1[C@H]2CC[C@H]3[C@@](C)(O)[C@@H]4C[C@H](O)C(C)(C)[C@@]4(O)[C@H](O)C[C@@]13C[C@@]2(C)O`, the cell viability was determined as 100%.

As to `O=P1(NCCCl)OCCCN1CCCl` (stereo not given), the cell viability was 105%.

For the compound `O=C(O)COc1cc(Cl)c(Cl)cc1Cl`, the cell viability came to 98.7%.

Turning to `CNc1ccc(C(=O)CC(O)CCC(C)C2OC(=O)CC(O)CC(=O)CC(O)CC(O)CC(O)CC(O)CC3(O)CC(O)C(C(=O)OC)C(CC(O[C@@H]4O[C@H](C)[C@@H](O)[C@H](N)[C@@H]4O)/C=C/C=C/C=C/C=C/C=C/C=C/C=C/C2C)O3)cc1.COC(=O)C1C(O)CC2(O)CC(O)CC(O)CC(O)CC(O)CC(=O)CC(O)CC(=O)OC(C(C)CCC(O)CC(=O)c3ccc(N)cc3)C(C)/C=C/C=C/C=C/C=C/C=C/C=C/C=C/C(O[C@@H]3O[C@H](C)[C@@H](O)[C@H](N)[C@@H]3O)CC1O2` (stereo not given in full), the cell viability amounted to 93.4%.

For the compound `CN1C[C@H](C(=O)N[C@]2(C)O[C@@]3(O)[C@@H]4CCCN4C(=O)[C@H](Cc4ccccc4)N3C2=O)C=C2c3cccc4[nH]cc(c34)C[C@H]21`, the cell viability came to 48.2%.

`CNC(C)C(O)c1ccccc1` (stereo not given): the cell viability amounted to 96.1%.

For the compound `COc1cc2c(cc1O)C[C@H]1c3c(cc(O)c(OC)c3-2)CCN1C`, the cell viability was determined as 99%.

Consider `CC(C)(N)Cc1ccccc1`, for which the cell viability came out at 110%.

In the case of `C[N+]12CC[C@@]34c5ccccc5N5C(=O)C[C@@H]6OCC=C(C1)[C@H](C[C@@H]32)[C@@H]6[C@H]54` (stereo not given in full), the cell viability came to 102%.
